PubChem BioAssay (NCI)
The panel holds about 83,000 compounds, 20% with a hit somewhere; the sample as a whole holds those more often.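 Negative percent growth values reflect cell death: -40 means 40% of the cells present at the start died, and -100 means all died.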 Values without a mark were called inactive. Calls of active or inactive are those of the source. The calls were made as follows: active = growth percent below 10; inactive = the rest.

Columns and labels:
Assay in all cases: NCI-60 one-dose screen, 48 h (100 = growth as untreated, 0 = no growth, -100 = all killed)
Conditions in all cases: 10 µM unless noted
NCI-H23 lung = tested on: NCI-H23 lung
NCI-H226 lung = tested on: NCI-H226 lung
NCI-H322M lung = tested on: NCI-H322M lung
HOP-62 NSCLC = tested on: HOP-62 NSCLC
NCI-H460 lung = tested on: NCI-H460 lung
HOP-92 NSCLC = tested on: HOP-92 NSCLC
NCI-H522 lung = tested on: NCI-H522 lung
A549/ATCC NSCLC = tested on: A549/ATCC NSCLC
786-0 renal = tested on: 786-0 renal
COLO 205 colon = tested on: COLO 205 colon
DU-145 prostate = tested on: DU-145 prostate
MALME-3M melanoma = tested on: MALME-3M melanoma
MDA-MB-231 breast = tested on: MDA-MB-231 breast
RXF 393 renal = tested on: RXF 393 renal
SF-268 CNS = tested on: SF-268 CNS
SF-295 CNS = tested on: SF-295 CNS
SF-539 CNS = tested on: SF-539 CNS
UACC-257 melanoma = tested on: UACC-257 melanoma
M14 melanoma = tested on: M14 melanoma
K-562 leukemia = tested on: K-562 leukemia

Row | Compound | growth (NCI-H23 lung) | growth (NCI-H226 lung) | growth (NCI-H322M lung) | growth (HOP-62 NSCLC) | growth (NCI-H460 lung) | growth (HOP-92 NSCLC) | growth (NCI-H522 lung) | growth (A549/ATCC NSCLC) | growth (786-0 renal) | growth (COLO 205 colon) | growth (DU-145 prostate) | growth (MALME-3M melanoma) | growth (MDA-MB-231 breast) | growth (RXF 393 renal) | growth (SF-268 CNS) | growth (SF-295 CNS) | growth (SF-539 CNS) | growth (UACC-257 melanoma) | growth (M14 melanoma) | growth (K-562 leukemia)
1 | CCCCNC(=O)Oc1ccc(/C(=C(/CC)Cc2ccccc2)c2ccc(OCCCN(C)C)cc2)cc1 | 91.7% | 92.9% | 83.1% | 96.1% | 63.7% | 43.8% | 88.1% | 69.5% | 71.2% | 20.5% | 89.2% | 93.4% | 78.9% | 70.7% | 77.8% | 94.9% | 88.5% | 104% | 81.8% | 
2 | CC(C(=O)O)N1C(N)=NNC1c1ccccc1O (stereo not drawn) | 86.3% | 84.6% | 82.3% | 81.5% | 84.7% | 77.7% | 74.8% | 83.3% | 104% | 103% | 102% | 85.6% | 76.6% | 96.4% | 84% | 99.3% | 103% | 87.1% | 96.9% | 
3 | O=C(Nc1ccc(F)cc1)Nc1ccc(Cl)c([N+](=O)[O-])c1 | -1.96% (active) | 16% | 28.4% | 38.8% | 3.03% (active) | -8.16% (active) | 2.42% (active) | 17.1% | 26.7% | 12% | 18.9% | 27.4% | 40% | 51.1% | 32.7% | 8.17% (active) | 36.2% | 34.9% | 24% | 
4 | CCNC(=O)Oc1ccc(/C(=C(/CC)Cc2ccccc2)c2ccc(OCCN3CCOCC3)cc2)cc1 | 66.8% | 59.4% | 72.8% | 84% | 44.7% | 38.6% | 56.4% | 36.7% | 55.7% | 50.9% | 73.9% | 81.1% | 71.4% | 42.7% | 43.7% | 68.7% | 77.2% | 79.4% | 41.6% | 
5 | O=C(Nc1ccc(Cl)c(Cl)c1)Nc1ccc(Cl)c([N+](=O)[O-])c1 | -14.4% (active) | 1.2% (active) | 6.27% (active) | -3.52% (active) | 1.62% (active) | -23.2% (active) | -12.7% (active) | 4.45% (active) | 7.48% (active) | -80% (active) | 18% | -12.3% (active) | -62.6% (active) | -11.8% (active) | 14.1% | -26.6% (active) | 8.74% (active) | -8.5% (active) | 0.455% (active) | 
6 | CCCc1nn2c(CCC(=O)c3nc4ccc([N+](=O)[O-])cc4[nH]3)nnc2s1 | 94.4% | 102% | 97.9% | 106% | 104% | 114% | 104% | 99.9% | 108% | 112% | 108% | 105% | 95.9% | 114% | 100% | 104% | 103% | 113% | 99.6% | 
7 | COc1ccc(-c2cc3ccc(N(C)C)cc3nc2N)c(F)c1 | 19% | 48.2% | 66.9% | 40.3% | 31.9% | 19% | 31% | 40.8% | 48.3% | 12.2% | 56.1% | 25.3% | 48.5% | 32.4% | 56.5% | 25.4% | 49.1% | 23.3% | -60.5% (active) | 
8 | N#CC1=C(N)Oc2c(ccc3ccccc23)C1c1cc(=O)oc2ccc(Cl)cc12 (stereo not drawn) | 32.9% | 98.3% | 44.2% | 33.3% | 8.96% (active) | 87.5% | 5.22% (active) | 26.6% | 29.4% | -16.4% (active) | 19.4% | 77.8% | 50% | 7.4% (active) | 56.1% | 14.1% | 3.16% (active) | 73.5% | 3.47% (active) | 
9 | C=C1C(=O)O[C@H]2[C@H]1CC/C(COC(=O)c1ccc(Cl)nc1)=C\CC[C@@]1(C)O[C@@H]21 | 47.5% | -9.06% (active) | 68.4% | 57.1% | 56.1% | -40.1% (active) | -83.7% (active) | 39.7% | 9.88% (active) | -73.3% (active) | 12.4% | -51% (active) | -2.63% (active) | -73.1% (active) | 56.9% | 74.9% | -34.5% (active) | 34.4% | 9.23% (active) | 
10 | O=C(O)c1cn(C2CC2)c2cc(N3CCN(C(=O)CSc4nc(NS(=O)(=O)c5ccccc5)cc(=O)[nH]4)CC3)c(F)cc2c1=O | 94.3% | 96.2% | 92.5% | 116% | 96.2% | 106% | 95.6% | 110% | 111% | 109% | 101% | 82.4% | 100% | 112% | 93.7% | 104% | 98.1% | 95% | 83.7% | 
11 | CC(C)(C)C(=O)/C=c1/[nH]c(=O)/c(=C/c2ccccc2O)s1 | 73.1% | 76.4% | 71.7% | 46% | 23.8% | 80.4% | 26.8% | 44.2% | 87.3% | 89.1% | 78.6% | 66.4% | 58.1% | 62.7% | 61% | 60.6% | 60.1% | 82.1% | 30.4% | 
12 | COc1ccccc1S(=O)(=O)Nc1ccc2c3c(cc(-c4ccoc4)nc13)C(=O)N2C | 81.2% | 82.7% | 76.2% | 52.6% | 70.9% | 45.3% | 46.3% | 66.2% | 53.6% | 44.7% | 86.5% | 71.3% | 62.8% | 85.3% | 84.1% | 56.9% | 63.2% | 58.7% | 53.1% | 
13 | O=C(Nc1ccc(F)cc1)Nc1ccc(Br)c(C(F)(F)F)c1 | -7.43% (active) | -6.87% (active) | 22% | 23.2% | 4.62% (active) | -13.3% (active) | -16.9% (active) | 10.2% | 13.6% | -27.3% (active) | 22.3% | -6.11% (active) | 7.99% (active) | 26.8% | 22% | 3% (active) | 19.9% | 1.49% (active) | 15.3% | 
14 | C/C(=N/NC(=O)Cn1c2ccccc2c2ccncc21)c1cccs1 | 98.1% | 89.3% | 109% | 100% | 94.6% | 92% | 85.6% | 84.7% | 100% | 105% | 108% | 100% | 97.4% | 98.7% | 95.5% | 109% | 108% | 89.9% | 104% | 
15 | CCCCn1c(-c2cccc(OC)c2)nc2cc(OC)c(OC)cc2c1=O | 87.3% | 92.8% | 197% | 45.7% | 115% | 83.1% | 92.4% | 11.3% |  | 117% | 93.4% | 252% | 89.2% |  | 95.4% | 99.5% | 108% | -16.6% (active) | 107% | 77.9%
16 | C=C1C(=O)O[C@H]2[C@H]1CC/C(CNC(=O)/C1=C/CC[C@@]3(C)O[C@H]3[C@H]3OC(=O)C(=C)[C@@H]3CC1)=C\CC[C@@]1(C)O[C@@H]21 | 99.6% | 92.4% | 96% | 93.8% | 104% | 84.5% | -28.3% (active) | 91% | 93.1% | 71.8% | 105% | 104% | 102% | 99.3% | 98.5% | 97.6% | 95.6% | 79.9% | 95.2% | 
